Assay outcomes deposited in PubChem BioAssay by SRMLSC.
Abs 340nm: compounds absorbing at 340 nm. fold change at 10 µM. 65,000 tested, under 10 active. compound absorbance at 340 nm, fold over control;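 active = at 10 µM dose, initial 340 nm absorbance at least 2 fold that of control wells; inactive = change under 2 fold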;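 note: initial absorbance extrapolated from kinetic A340 decline of NADH oxidation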
Spn MK inh: inhibitors of Streptococcus pneumoniae mevalonate kinase | AID 555 | 0.48% of 65,000 active | inhibition, % at 10 µM | purified MK, PK/LDH-coupled NADH absorbance 340 nm;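 active = ranked among the strongest by inhibition in the single 10 µM screen, a fixed top-ranked set picked for dose follow-up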
PMK inhibit: inhibitors of Streptococcus pneumoniae phosphomevalonate kinase | purified PMK, PK/LDH-coupled NADH absorbance 340 nm | inhibition, % at 10 µM | 0.49% of 65,000 active;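 active = top-ranked compounds by inhibition in the single 10 µM screen, taking a fixed number of the strongest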
NADH coupling: blocks coupling enzymes of NAD/NADH assays. coupled PK/LDH NADH assays, four targets. IC50, µM (top dose mostly 10 µM). 0.02% of 65,000 active;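 active = single-dose screening hits from any of four coupled enzyme assays that gave an IC50 when retested across doses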;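 note: the DPM-DC format reads NADH fluorescence rather than 340 nm absorbance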
DPM-DC inhibit: blocks S. pneumoniae diphosphomevalonate decarboxylase. purified DPM-DC, PK/LDH coupled NADH fluorescence. calls only at 10 µM. 0.49% of 65,000 active. AID 556;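 active = the 320 compounds with the highest percent inhibition in the single-dose primary screen, excluding strongly autofluorescent ones, cut at about 32% in these data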;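 note: kinetic rate of NADH fluorescence loss reporting ADP formed by the decarboxylase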
Fluor 339 460: intrinsic fluorescence of library compounds, ex339/em460 – biochemical, MLSMR library, data from DPM-DC assay, artefact control, profiling panel; compound autofluorescence, ex339/em460 nm, NADH buffer; hits give high values; 1 = no-compound wells, NADH background; fluorescence fold increase at 10 µM; 5.5% of 65,000 active; AID 709;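 active = at 10 µM, mean starting fluorescence two-fold or more over control wells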;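 note: signal is the first read of a kinetic run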
Hits are given with their value. This is a sample that favours compounds with a hit; in the whole collection about 6.8% have one here.

For CCNc1nc(NC(C)(C)C)nc(N(C#N)CC)n1 the results were Abs 340nm inactive, Spn MK inh inactive, PMK inhibit 25, NADH coupling inactive, DPM-DC inhibit inactive and Fluor 339 460 inactive.
Screening Cc1ccc(-n2c(Cc3cccn3C)nnc2SCC(=O)NCc2ccco2)cc1 returned Abs 340nm inactive, Spn MK inh inactive, PMK inhibit inactive, NADH coupling inactive, DPM-DC inhibit inactive and Fluor 339 460 inactive.
`O=c1c2ccccc2nnn1CSc1nnc2sc3ccccc3n12` gave Abs 340nm inactive, Spn MK inh inactive, PMK inhibit inactive, NADH coupling inactive, DPM-DC inhibit inactive and Fluor 339 460 inactive.
Screening CCOC(=O)C1=C(O)C(=O)N(c2ccc(S(N)(=O)=O)cc2)C1c1ccc(OC)cc1 (stereo not given) returned Abs 340nm inactive, Spn MK inh inactive, PMK inhibit 35, NADH coupling inactive, DPM-DC inhibit inactive and Fluor 339 460 2.1.
For COC(=O)C1=C(C)NC2=C(C(=O)CCC2)C1c1cccc(C)n1 (stereo not given) the results were Abs 340nm inactive, Spn MK inh inactive, PMK inhibit inactive, NADH coupling inactive and Fluor 339 460 3.95.
For CCC(=O)Nc1ccc2oc(-c3ccccc3Br)nc2c1 the results were Abs 340nm inactive, Spn MK inh inactive, PMK inhibit inactive, NADH coupling inactive, DPM-DC inhibit inactive and Fluor 339 460 inactive.
`Cc1cc(NC(=O)c2cc3nc(C4CC4)cc(C(F)(F)F)n3n2)no1` gave Abs 340nm inactive, Spn MK inh inactive, PMK inhibit inactive, NADH coupling inactive, DPM-DC inhibit inactive and Fluor 339 460 inactive.
Screening COc1ccc(OC)c(NC(=O)CN2C(=O)c3ccccc3S2(=O)=O)c1 returned Abs 340nm inactive, Spn MK inh inactive, PMK inhibit inactive, NADH coupling inactive, DPM-DC inhibit inactive and Fluor 339 460 inactive.
For CCOC(=O)c1[nH]c2ccccc2c1NC(=O)c1ccc(Br)o1 the results were Abs 340nm inactive, Spn MK inh 54, PMK inhibit inactive, NADH coupling inactive, DPM-DC inhibit inactive and Fluor 339 460 inactive.
COCCNc1cc(C)nc2c3c(C)cc(C)nc3nn12 was read as Abs 340nm inactive, Spn MK inh inactive, PMK inhibit inactive, NADH coupling inactive and Fluor 339 460 3.83.
Screening CC1=C(C(=O)OCc2ccccc2)C(c2ccco2)C2=C(CC(C)(C)CC2=O)N1 (stereo not given) returned Abs 340nm inactive, Spn MK inh inactive, PMK inhibit inactive, NADH coupling inactive, DPM-DC inhibit inactive and Fluor 339 460 inactive.
`CC(C)COC(=O)n1ccc(C(=O)N2CCCCC2)n1` gave Abs 340nm inactive, Spn MK inh inactive, PMK inhibit 25, NADH coupling inactive, DPM-DC inhibit inactive and Fluor 339 460 inactive.
Screening N#Cc1nc(-c2ccco2)oc1N1CCN(c2ccccc2)CC1 returned Abs 340nm inactive, Spn MK inh inactive, PMK inhibit inactive, NADH coupling inactive, DPM-DC inhibit inactive and Fluor 339 460 inactive.
Screening COc1ccccc1N(C)S(=O)(=O)c1ccc(C(=O)OCC(=O)NCc2ccco2)cc1 returned Abs 340nm inactive, Spn MK inh inactive, PMK inhibit inactive, NADH coupling inactive, DPM-DC inhibit inactive and Fluor 339 460 inactive.
`CC(C)c1nc(-c2c(N)n(C)c(=O)n(C)c2=O)sc1C(=O)C(C)(C)C` gave Abs 340nm inactive, Spn MK inh inactive, PMK inhibit inactive, NADH coupling inactive, DPM-DC inhibit inactive and Fluor 339 460 inactive.
Screening CCOC(=O)c1ccc(N2C(=O)C(O)=C(C(C)=O)C2c2ccc(O)c(OC)c2)cc1 (stereo not given) returned Abs 340nm inactive, Spn MK inh inactive, PMK inhibit inactive, NADH coupling inactive, DPM-DC inhibit inactive and Fluor 339 460 inactive.
CCn1c2ccccc2c2cc(C3C(C#N)=C(N)OC4=C3C(=O)CC(C)(C)C4)ccc21 (stereo not given) was read as Abs 340nm inactive, Spn MK inh inactive, PMK inhibit inactive, NADH coupling inactive, DPM-DC inhibit inactive and Fluor 339 460 inactive.
Screening Nc1c(C(=O)NCCN2CCOCC2)c2nc3ccccc3nc2n1CCc1ccccc1 returned Abs 340nm inactive, Spn MK inh inactive, PMK inhibit inactive, NADH coupling inactive and Fluor 339 460 3.87.
For O=c1cc(CN2CCN(C/C=C/c3ccccc3)CC2)c2cc(O)ccc2o1 the results were Abs 340nm inactive, Spn MK inh inactive, PMK inhibit inactive, NADH coupling inactive, DPM-DC inhibit inactive and Fluor 339 460 inactive.
O=C1CC(c2ccc(F)c(Br)c2)C2=C(CCCC2=O)N1 (stereo not given) was read as Abs 340nm inactive, Spn MK inh inactive, PMK inhibit inactive, NADH coupling inactive, DPM-DC inhibit inactive and Fluor 339 460 inactive.
`CCOC(=O)c1[nH]c2ccc(OC)cc2c1N=CN(C)C` gave Abs 340nm inactive, Spn MK inh inactive, PMK inhibit inactive, NADH coupling inactive, DPM-DC inhibit inactive and Fluor 339 460 2.83.
For COCCNC(=O)C(c1ccc(C)o1)N(C(=O)c1snc(C(N)=O)c1N)c1ccc(C)c(C)c1 (stereo not given) the results were Abs 340nm inactive, Spn MK inh inactive, PMK inhibit inactive, NADH coupling inactive, DPM-DC inhibit inactive and Fluor 339 460 inactive.
CCC(C)NC(=O)CSc1nc2ccc(N3CCOCC3)cc2c(=O)n1CCc1ccccc1 (stereo not given) was read as Abs 340nm inactive, Spn MK inh inactive, PMK inhibit inactive, NADH coupling inactive, DPM-DC inhibit inactive and Fluor 339 460 2.29.
`Cc1c(OCc2ccc(C(=O)O)o2)ccc2c3c(c(=O)oc12)CCC3` gave Abs 340nm inactive, Spn MK inh inactive, PMK inhibit inactive, NADH coupling inactive and Fluor 339 460 2.1.
For N#Cc1nc(-c2ccco2)oc1NCCN1CCOCC1 the results were Abs 340nm inactive, Spn MK inh inactive, PMK inhibit inactive, NADH coupling inactive, DPM-DC inhibit inactive and Fluor 339 460 3.
For CCC(Oc1ccc2c(c1)C(=O)CC(C)(C)O2)C(=O)NCCN1CCCCCC1 (stereo not given) the results were Abs 340nm inactive, Spn MK inh inactive, PMK inhibit inactive, NADH coupling inactive and Fluor 339 460 5.03.
Screening Cc1cccc2cc(C#N)c(SCC(=O)N3CCC(C)CC3)nc12 returned Abs 340nm inactive, Spn MK inh inactive, PMK inhibit inactive, NADH coupling inactive, DPM-DC inhibit inactive and Fluor 339 460 inactive.
`COc1ccc2c(c1)cc(C(=O)O)n2C` gave Abs 340nm inactive, Spn MK inh inactive, PMK inhibit inactive, NADH coupling inactive, DPM-DC inhibit inactive and Fluor 339 460 2.5.
O=C1NC(Nc2nccs2)(C(F)(F)F)C(=O)N1CCc1ccccc1 (stereo not given) was read as Abs 340nm inactive, Spn MK inh inactive, PMK inhibit inactive, NADH coupling inactive, DPM-DC inhibit inactive and Fluor 339 460 inactive.
Cc1sc(NC(=O)c2oc3ccccc3c2C)c(C#N)c1C was read as Abs 340nm inactive, Spn MK inh inactive, PMK inhibit inactive, NADH coupling inactive and Fluor 339 460 3.81.
`CC(C(=O)NCC1CCCO1)N(C(=O)c1snc(C(N)=O)c1N)c1ccccc1` (stereo not given) gave Abs 340nm inactive, Spn MK inh inactive, PMK inhibit inactive, NADH coupling inactive, DPM-DC inhibit inactive and Fluor 339 460 3.11.
